According to PubChem BioAssay AID1851 (National Center for Advancing Translational Sciences (NCATS), 2009):
Values joined by “and” are separate entries in the source; they are usually repeats but may differ in a detail not shown here. Equal values may be shown once. Hit rate of the full screen: of about 16,000 compounds, about 4,000 (25%) were called active. About 26% were inconclusive and are not listed. These entries were drawn from the full list. Values without a mark were called inactive. Calls follow the shape of the dose curve; as a rule, active = well fitted curve in the direction sought with a large enough effect; inconclusive = small, poorly fitted or top-dose-only effect, or effect the other way; inactive = no such curve, though single readings can be large or run the other way.

Each compound was assayed against Cytochrome P450 2C9 (Homo sapiens) (UniProt P11712) (assay: Cytochrome panel assay with activity outcomes). Details: recombinant CYP, pro-luciferin dealkylation, luminescence, p450-cyp2c9; series mostly up to 57.1 µM; activity, negative = inhibition: at the top concentration.
Cytochrome P450 2C9 (Homo sapiens), sequence (P11712 whole entry, looked up): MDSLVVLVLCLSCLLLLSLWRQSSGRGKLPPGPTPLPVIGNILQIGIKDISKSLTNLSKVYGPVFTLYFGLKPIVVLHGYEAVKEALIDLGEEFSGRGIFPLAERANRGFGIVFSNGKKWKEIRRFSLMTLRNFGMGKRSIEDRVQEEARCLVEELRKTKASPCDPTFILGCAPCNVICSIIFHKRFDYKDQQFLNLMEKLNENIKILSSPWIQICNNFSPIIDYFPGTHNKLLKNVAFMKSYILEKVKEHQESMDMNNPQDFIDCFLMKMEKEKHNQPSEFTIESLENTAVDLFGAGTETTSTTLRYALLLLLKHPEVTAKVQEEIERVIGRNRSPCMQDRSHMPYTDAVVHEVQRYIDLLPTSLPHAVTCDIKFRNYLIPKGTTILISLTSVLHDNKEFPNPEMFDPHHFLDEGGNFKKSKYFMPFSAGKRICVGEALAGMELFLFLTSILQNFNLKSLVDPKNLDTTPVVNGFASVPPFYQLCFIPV
% is scaled to controls: 0 for no effect and ±100 for the full control effect.

| Compound | activity, negative = inhibition | AC50 |
| --- | --- | --- |
| Cc1noc(C)c1C(=O)N1CCC2(CCCN(c3ccccc3)C2)CC1 | 9.43% | – |
| O=C(CC(c1ccccc1)c1ccccc1)Nc1ccc2c(c1)OCCO2 | – | 4.47 µM (active) |
| C/C(CCN1CCCCc2nc(C)c(C)cc21)=N\O[C@@H](C)c1cc(-c2c(C)cc(C)cc2C)no1 | – | 2.51 µM (active) |
| Cc1ccc(NS(=O)(=O)c2cc(C(=O)NCc3ccccn3)ccc2Cl)cc1 | – | 17.8 µM (active) |
| O=C(CN1CCN(S(=O)(=O)c2ccc(F)cc2)CC1)Nc1ccc(Cl)c(C(F)(F)F)c1 | -23.9% | – |
| COC(=O)CCC(=O)Nc1cccc(C(=O)Nc2cccc(Cl)c2)c1 | – | 3.16 µM (active) |
| BrC(c1cccc2ccccc12)c1cccc2ccccc12 | – | 3.16 µM (active) |
| O=C(CCCNS(=O)(=O)c1cccc2nsnc12)NCCc1ccccc1 | – | 11.2 µM (active) |
| O=C(N/N=C1/C[C@@H](O)[C@@H](O)[C@@H]2[C@H]3C(=O)N(c4ccc(F)cc4F)C(=O)[C@@H]3CC[C@H]12)OCc1ccccc1 | -11.6% [at 11.4 µM] | – |
| Cc1ccc(S(=O)(=O)O[C@@H]2[C@H]([C@@H]3COC(C)(C)O3)O[C@H]3OC(C)(C)O[C@@H]32)cc1 | 4.54% [at 11.4 µM] | – |
| COc1ccccc1S(=O)(=O)Nc1ccc(-c2nnc3n2CCCCC3)cc1 | -3.81% | – |
| CCCCNC(=O)C(=O)c1ccccc1NC(C)=O | 16.8% | – |
| Cc1cnc(CNc2ncnc3ccc(-c4ccccc4C)cc23)cn1 | 0.0371% [at 2.29 µM] | – |
| COc1cccc(-c2cncnc2N(C)Cc2ccco2)c1 | -5.51% [at 2.29 µM] | – |
| O=C(O)CC1(CC(=O)O)Nc2ccccc2SC1=O | -2.99% [at 11.4 µM] | – |
| COc1ccc(O[C@H]2C=C[C@@H](c3ccccc3)O[C@H]2CO/N=C(/C)CCC(=O)OC[C@@H]2O[C@H](c3ccccc3)C=C[C@@H]2Oc2ccc(OC)cc2)cc1 | -3.16% [at 11.4 µM] | – |
| CC1CCC(C(=O)NC(C(=O)N2CCC(N3CCCCC3)CC2)C(C)C)CC1 (configuration not stated) | -14.4% | – |
| CC(C)NC[C@H](O)c1ccc(NS(C)(=O)=O)cc1 | – | inactive |
| Cc1ccccc1NC(=O)C1CC(=O)N(c2ccc3c4c(cccc24)CC3)C1 (configuration not stated) | 12.2% | – |
| Cc1ccccc1NS(=O)(=O)c1ccc2[nH]cc(C(=O)N(C)Cc3ccco3)c(=O)c2c1 | – | 12.6 µM (active) |
| CC(C)NC(=O)N1CCC2(CC1)CCN(C(=O)c1ccco1)CC2 | 5.65% | – |
| C(=Nc1cnc2ccccc2c1)c1ccc2ccccc2n1 | 3.29% [at 11.4 µM] | – |
| CCCC/C=C/C(NC(=O)c1ccc(-c2ccccc2)cc1)c1ccccc1 (configuration not stated) | 14.5% | – |
| CCN1C(=O)[C@H]2[C@H]3[C@H](O)[C@H](O)C/C(=N/OC[C@@H](O)COCc4ccco4)[C@@H]3CC[C@@H]2C1=O | 21.5% [at 11.4 µM] and 18.6% [at 11.4 µM] | – |
| CN(C)C(=O)c1ccc(-c2nc(NCc3cccs3)c3ccccc3n2)cc1 | -26.2% [at 2.29 µM] | – |
| CC(=O)N1N=C(c2cccc([N+](=O)[O-])c2)OC1c1ccc(Cl)cc1Cl (configuration not stated) | – | 1.26 µM (active) |

| Compound | activity, negative = inhibition | AC50 |
| --- | --- | --- |
| NC(=S)Nc1ccc(Oc2ccc(NC(N)=S)cc2)cc1 | – | 7.08 µM (active) |
| CN(c1ccccc1)c1ccc(/C=c2\s/c(=C(/C#N)C(=O)C(C)(C)C)n(Cc3ccco3)c2=O)cc1 | – | 3.55 µM (active) |
| CC1=C(C(=O)OCc2ccccc2)C(c2ccc([N+](=O)[O-])cc2)NC(=O)N1CCCCCC(=O)O (configuration not stated) | – | 15.8 µM (active) |
| c1cncc(-c2cc(-c3cc(-c4cccnc4)n[nH]3)[nH]n2)c1 | 8.46% [at 11.4 µM] | – |
| O=C(O)[C@H](Cc1c[nH]c2ccccc12)N1C(=O)c2ccccc2C1=O | 6.23% [at 11.4 µM] | – |
| NC(=O)NC(=O)Nc1ccccc1Cl | – | inactive |
| CC#C[C@@]1(O)CC[C@H]2[C@@H]3CCC4=CC(=O)CCC4=C3[C@H](c3ccc(N(C)C)cc3)C[C@]21C | – | 3.98 µM (active) |
| CCN(CC)CCOc1ccc2nc(N(C)C)sc2c1 | -10.8% | – |
| CC(C)N(C(=O)CSc1nc2ccccc2n1-c1ccccc1)C(C)C | – | 15.8 µM (active) |
| Clc1ncccc1-c1nc2ccccc2n1Cc1ccccc1 | – | 15.8 µM (active) |
| CCOc1cccc(OCCCNCCCOC)c1 | – | inactive |
| Cc1ccc(=O)n(-c2ccccc2)c1 | -14.5% | – |
| CCN(C1CCCCC1)S(=O)(=O)c1ccc(S(=O)(=O)NCc2ccncc2)cc1 | – | 0.0398 µM (active) |
| Cn1c(=O)c(-c2ccc(Cl)cc2)nc2cnc(Oc3ccccc3)nc21 | -2.59% | – |
| O=C1c2ccccc2CCC12N=NCC2c1ccc(Cl)cc1 (configuration not stated) | – | 14.1 µM (active) |
| c1ccc2c[n+](Cc3ccnc4ccccc34)ccc2c1 | -6.16% [at 11.4 µM] | – |
| CCN(CC)CCNC(=O)Cn1nc(-c2ccc(C)cc2)ccc1=O | -0.479% | – |
| COc1ccc(-c2nc3cnc(N4CCOCC4)nc3n(CCc3ccccc3)c2=O)cc1 | -27.3% | – |
| C[C@@H](CNC(N)=O)NC(N)=O | 20.8% [at 11.4 µM] | – |
| Nc1nc(Sc2ccc([N+](=O)[O-])c3nonc23)c2[nH]cnc2n1 | – | 3.16 µM (active) |
| CCOC(=O)N1CCN(C(=O)c2cc(-c3ccc(F)cc3)[nH]c2C)CC1 | -40% | – |
| CC(=O)N[C@@H](CC(=O)O)C(=O)O | 5.33% [at 25.6 µM] | – |
| C/C(=N\N=C(c1ccccc1)c1ccccc1)c1cccs1 | – | 0.708 µM (active) |
| CCOC(=O)CSc1cc(=O)n(C)c2cc(Cl)ccc12 | – | 14.1 µM (active) |
| Cc1cc(C2(c3cc(C)c(O)c(C(=O)O)c3)OS(=O)(=O)c3ccccc32)cc(C(=O)O)c1O | 14.9% [at 11.4 µM] | – |
| COc1cc(/C=C/C(=O)Nc2ccccc2C(F)(F)F)cc(OC)c1OC | -26.9% | – |
